Measurements: the supplement of paper PMC6518042
Values without a mark were called inactive.

Each compound was assayed on Pectobacterium parmentieri SCC3193 (assay: DuctApe activity index (growth/respiration on compound as sole nutrient source, blank-subtracted) (activity index (0-3)); higher = stronger utilization of the compound, active = 3 or more). Conditions: nutrient role (plate category): phosphate & sulphur.
Experimental: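 Biolog Phenotype Microarray plates PM1, PM2A (carbon), PM3 (nitrogen) and PM4 (phosphorus/sulfur) inoculated with P. parmentieri SCC3193 in M9-C minimal salts medium with Biolog dye A, and read in the OmniLog for 46 h. Each well was tested in triplicate and the experiment was run twice. DuctApe computed a blank-subtracted activity index (AV, 0-3) from the mean curves; growth is positive at AV >= 3 and negative at AV <= 2.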
`O=C[C@H](O)[C@@H](O)[C@H](O)[C@H](O)COP(=O)(O)O` [D-Glucose-6-Phosphate] showed a DuctApe activity index of 2.
For `CS(=O)(=O)O` [Methane Sulfonic acid], the DuctApe activity index was 0.
`NC(=O)OP(=O)(O)O` [Carbamyl Phosphate] showed a DuctApe activity index of 1.
`O=P(O)(O)OC[C@H](O)CO` (racemic) [DL-a-Glycerol Phosphate] gave a DuctApe activity index of 1.
For `NC(N)=S` [Thiourea], the DuctApe activity index was 0.
For `Nc1ccc(S(=O)(=O)O)cc1` [p-Aminobenzene Sulfonic acid], the DuctApe activity index was 0.
